The nature of assay [1]: resazurin metabolic signal in HepG2 cells – cell-based, resazurin fluorescence, 24 h, PK04 Diversity Set, profiling panel (AID 1172). Note: test concentration not given here. The settings on record: HepG2 viability, higher = more signal. Background: Alamar Blue is a resazurin reagent that responds to reducing activity.
Assay [2] in a line: budding yeast growth changes without added modifier – OD600, strain BY4716, 24 h, basal condition, primary screen (AID 1173). The settings on record: S. cerevisiae BY4716 growth, OD600, 24 h; higher = more signal, called active from +8 up or from −8 down.
Assay [3] in a line: viability profiling in MM1S myeloma cells – cell-based, resazurin fluorescence, basal, 24 h, PK04 Diversity Set, profiling panel (AID 1174). Note: test concentration not given here. The note with it: higher = more signal, called active from +8 up or from −8 down.
The target in assay [4] is Dihydroorotate dehydrogenase (quinone), mitochondrial (Plasmodium falciparum (isolate 3D7)) (UniProt Q08210). The assay can be described thus: inhibition of P. falciparum DHODH – biochemical, C-terminal His tag, absorbance 600 nm, primary screen (AID 1175).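 Note: recombinant parasite enzyme with a five histidine tag at its C terminus; test concentration not given here.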 The settings on record: PfDHODH enzyme, DCIP absorbance 600 nm; higher = more signal, called active from +8 up or from −8 down.

Assay [5] is described as follows: inhibition of PAO1 biofilm formation – strain PAO1, LB-PBS medium, absorbance 600 nm, primary screen (AID 1176). Note: test concentration not given here. The settings on record: P. aeruginosa PAO1 growth/biofilm, A600, 12 h; higher = more signal.
Assay [6] in a line: growth modulation of vineyard yeast isolate – strain RM11-1a, OD600, basal, 24 h, primary screen (AID 1177).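 Note: cultures grown under basal conditions with no added stressor; test concentration not given here.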 The settings on record: S. cerevisiae RM11-1a growth, OD600, 24 h; higher = more signal, called active from +8 up or from −8 down.
Assay [7] can be described thus: growth of efflux-deficient E. coli DRC39 – strain DRC39, OD650, 24 h, E. coli filamentation inducers, primary screen (AID 1178).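 Note: growth measured as culture turbidity by optical density at 650 nm; test concentration not given here.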 The settings on record: E. coli DRC39 acrAB, higher = more signal, called active from +8 up or from −8 down.
Assay [8] in a line: growth of efflux-deficient E. coli DRC39 – strain DRC39, OD650, 48 h, E. coli filamentation inducers, primary screen (AID 1179).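 Note: screen aims at cell division blockers that make cells filament.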 The note with it: E. coli DRC39 delta-acrAB growth, higher = more signal, called active from +8 up or from −8 down.
Assay [9] in a line: viability profiling in RPMI8226 myeloma cells – cell-based, resazurin fluorescence, basal, 24 h, PK04 Diversity Set, profiling panel (AID 1180).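 Note: RPMI8826 multiple myeloma cell line at 5000 cells per well; test concentration not given here.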 The settings on record: higher = more signal.
Assay [10] deals with E3 ubiquitin-protein ligase XIAP (Homo sapiens) (UniProt P98170). The assay can be described thus: small molecules binding XIAP protein – biophysical, small-molecule microarray, fluorescence 635 nm, primary screen (AID 1181).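 Note: score merges 667 nm emission and signal to noise over triplicate slides.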 The settings on record: higher = more signal.

Molecules are shown by their SMILES. Activity calls are given as the source filed them. Unless noted, the rule behind the calls is not given here.

Sequence of Dihydroorotate dehydrogenase (quinone), mitochondrial (Plasmodium falciparum (isolate 3D7)) (Q08210 whole entry, looked up): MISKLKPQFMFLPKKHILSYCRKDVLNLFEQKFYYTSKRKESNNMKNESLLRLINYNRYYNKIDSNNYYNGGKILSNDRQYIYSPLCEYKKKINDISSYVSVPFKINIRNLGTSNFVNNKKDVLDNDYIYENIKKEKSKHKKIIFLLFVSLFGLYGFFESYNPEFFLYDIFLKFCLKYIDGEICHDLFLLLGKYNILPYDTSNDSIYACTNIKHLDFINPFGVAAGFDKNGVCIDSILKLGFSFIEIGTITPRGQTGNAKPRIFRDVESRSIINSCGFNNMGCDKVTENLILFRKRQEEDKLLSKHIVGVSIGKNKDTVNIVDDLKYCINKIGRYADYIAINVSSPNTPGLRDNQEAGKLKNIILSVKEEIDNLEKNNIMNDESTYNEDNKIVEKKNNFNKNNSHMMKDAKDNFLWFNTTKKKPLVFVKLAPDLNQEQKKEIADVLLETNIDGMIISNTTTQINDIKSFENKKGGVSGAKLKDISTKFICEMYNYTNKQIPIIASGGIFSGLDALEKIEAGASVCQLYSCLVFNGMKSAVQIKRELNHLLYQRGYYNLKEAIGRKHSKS
Sequence of E3 ubiquitin-protein ligase XIAP (Homo sapiens) (P98170 whole entry, looked up): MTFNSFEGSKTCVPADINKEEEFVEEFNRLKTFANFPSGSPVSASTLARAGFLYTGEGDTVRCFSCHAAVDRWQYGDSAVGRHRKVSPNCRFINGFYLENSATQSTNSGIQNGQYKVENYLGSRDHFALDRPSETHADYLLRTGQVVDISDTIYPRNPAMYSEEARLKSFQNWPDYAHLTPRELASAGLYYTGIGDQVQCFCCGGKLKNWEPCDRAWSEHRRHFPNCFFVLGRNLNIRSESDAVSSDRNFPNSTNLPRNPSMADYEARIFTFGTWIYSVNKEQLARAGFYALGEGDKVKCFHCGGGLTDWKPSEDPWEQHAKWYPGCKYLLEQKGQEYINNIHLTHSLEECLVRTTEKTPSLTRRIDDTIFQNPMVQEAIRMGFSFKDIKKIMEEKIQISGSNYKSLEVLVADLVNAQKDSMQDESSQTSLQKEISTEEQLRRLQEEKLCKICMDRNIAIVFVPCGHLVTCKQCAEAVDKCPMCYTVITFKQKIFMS

For `CO[C@H]1COC(=O)[C@@H]2CCCN2C(=O)[C@@H](C)COC(=O)CC=C[C@@H]1C`, the z-score in [1] is 0.264; in assay [2] it was -0.0361 (inactive); in assay [3] it was 0.285 (inactive); in assay [5], -0.725 (inactive); in assay [6] it was 0.023 (inactive); in [7], 0.488 (inactive). Also, the z-score in assay [8] was 0.362 (inactive); in [9] it was 0.0409. For the same compound, the composite z-score is -1.95 (inactive) in assay [4] and 0.285 in assay [10].
`C#C[C@@H](CC)O[Si](C#Cc1ccc(Oc2ccccc2)cc1)(C(C)C)C(C)C`: the z-score was -0.543 in assay [1]; -0.87 (inactive) in [2]; -0.613 (inactive) in assay [3]; 0.833 (inactive) in assay [5]; 0.898 (inactive) in assay [6]; -0.568 (inactive) in assay [7]. The z-score in [8] is -0.416 (inactive); in assay [9] it was -1.1. Further, the composite z-score in assay [4] is -0.661 (inactive); in [10], -0.0562.
For `CCCC[C@@H](O)C1=C(C)C[C@H]2C(=O)N(Cc3ccccc3)C(=O)[C@H]2[C@H]1CO`, the z-score in assay [1] is -0.31; in assay [2], -3.87 (inactive); in assay [3] it was -0.327 (inactive); in [5], 0.27 (inactive); in assay [6], 0.161 (inactive); in assay [7] it was 0.11 (inactive). The z-score is 0.183 (inactive) in assay [8] and -0.287 in [9]. Besides, the composite z-score in [4] is -2.65 (inactive); in assay [10], -0.0911.
As for `CCN1C(=O)[C@H]2[C@H]3[C@H](O)[C@H](O)CC(=NOC(C)CN4CCCCc5nc(C)c(C)cc54)[C@@H]3CC[C@H]2C1=O` (stereo not given in full), the z-score in assay [1] is -1.3; in assay [2], -0.0913 (inactive); in [3], -0.669 (inactive); in [5], -0.418 (inactive); in [6] it was 0.002 (inactive); in assay [7], 0.538 (inactive). Further, the z-score is 1.2 (inactive) in assay [8] and -0.889 in [9]. For the same compound, the composite z-score was 0.301 (inactive) in assay [4] and -0.211 in [10].
With `CO[C@H]1COC(=O)CC=C[C@H](C)[C@@H](NS(=O)(=O)c2ccc(C)cc2)COC(=O)CC=C[C@@H]1C`, the z-score in assay [1] is 0.55; in [2], -1.66 (inactive); in [3] it was -0.31 (inactive); in assay [5], -0.573 (inactive); in assay [6] it was -4.14 (inactive); in [7] it was -0.721 (inactive). The z-score is -1.03 (inactive) in assay [8] and -0.203 in [9]. Further, the composite z-score is -2.98 (inactive) in assay [4] and -0.255 in assay [10].
`CC(CCN1CCc2nc(-c3ccccc3)c(-c3ccccc3)cc2C1)=NOC[C@@H](C)[C@H](OCc1ccccc1)C(C)C`: the z-score was -1.12 in [1]; -2.01 (inactive) in assay [2]; 0.504 (inactive) in assay [3]; -0.315 (inactive) in [5]; 0.0117 (inactive) in assay [6]; -1.23 (inactive) in [7]. Moreover, the values for the z-score in [8] and in [9] were -0.936 (inactive) and 0.64, respectively. Also, the composite z-score in [4] is 0.928 (inactive); in assay [10] it was -0.04.
As for `CCN1C(=O)[C@H]2[C@H]3[C@H](O)C=CC(=O)[C@@H]3CC[C@H]2C1=O`, the z-score is 0.384 in [1]; -0.067 (inactive) in [2]; 0.442 (inactive) in assay [3]; -0.519 (inactive) in assay [5]; 0.197 (inactive) in [6]; 0.484 (inactive) in assay [7]. The z-score in assay [8] is 0.205 (inactive); in assay [9] it was -0.194. In addition, the composite z-score in assay [4] is -0.28 (inactive); in [10] it was -0.133.
On to `CO[C@@H]1COC(=O)CC=C[C@@H](C)[C@@H]2C=C[C@H](O)[C@@H](COC(=O)[C@H](C)NC(=O)CC=C[C@H]1C)O2`, for which the z-score in assay [1] was 0.592; in assay [2], -0.0997 (inactive); in assay [3] it was 0.945 (inactive); in assay [5], -0.786 (inactive); in [6] it was -1 (inactive); in assay [7] it was 0.574 (inactive). For the same compound, the z-score in assay [8] is -0.637 (inactive); in assay [9], 1.61. Also, the composite z-score in assay [4] was -1.15 (inactive); in assay [10], -0.102.
In the case of `C[N+](C)(C)CCCCCCNC(=O)[C@@H]1C[C@@H]2C(=O)N3CCC[C@H]3C(=O)N2[C@@H]1c1cccc(OCCO)c1`, the z-score was 2.14 in assay [1]; -0.887 (inactive) in [2]; 0.984 (inactive) in assay [3]; 0.808 (inactive) in assay [5]; -0.183 (inactive) in [6]; 0.0995 (inactive) in assay [7]. Also, the z-score in assay [8] is -0.514 (inactive); in assay [9], -0.245. The composite z-score in assay [4] was -1.83 (inactive); in [10] it was -0.0655.
On to `CC(=O)OC[C@H]1O[C@@H](ON=C[C@@H](C)[C@H](OCc2ccccc2)C(C)C)[C@H](OC(C)=O)[C@@H](OC(C)=O)[C@@H]1OC(C)=O`, for which the z-score in assay [1] is -1.04; in assay [2] it was 0.0426 (inactive); in assay [3] it was -2.37 (inactive); in assay [5], 1.01 (inactive); in [6], -0.519 (inactive); in [7], 0.153 (inactive). Besides, the z-score in assay [8] was 0.722 (inactive); in assay [9], -0.8. Further, the composite z-score in assay [4] was -0.269 (inactive); in [10], -0.162.
For the compound `CCOC(=O)[C@H](CC(C)C)NC(=O)CCC1CC(OC(=O)NCc2cccc3ccccc23)CC2(CCCC(COC(=O)NCCc3ccccc3OC)O2)O1` (stereo not given in full), the z-score in [1] was 0.563; in assay [2] it was -0.581 (inactive); in [3], 0.072 (inactive); in assay [5], 0.684 (inactive); in assay [6] it was -0.0922 (inactive); in assay [7], -0.436 (inactive). Besides, the z-score in [8] was -0.141 (inactive); in assay [9], -0.31. Moreover, the composite z-score in [4] is -0.987 (inactive); in assay [10], -0.134.
